Test results published in PubChem BioAssay (EPA / NIEHS).
More than one record can exist for a structure, and the calls need not agree. Calls of active or inactive are those of the source. How the source made its calls: active means hit-call score of the fitted dose curve at least 0.9, where 1 is the maximum; inactive means score below 0.9.

Test: ATG_M_19_CIS: Attagene CIS-FACTORIAL HepG2 Assay for M19 Transcription Factor (Internal Marker) (AID 2282939)
Settings: HepG2 Attagene CIS-FACTORIAL M19 internal marker reporter; actives raise or lower the signal
Procedure: ATG_CIS is a cell-based, multiplexed-readout assay that uses HepG2, a human liver cell line, with measurements taken at 24 hours after chemical dosing in a 24-well plate.ATG_M_19_CIS is one of 52 assay component(s) measured or calculated from the ATG_CIS assay. It is designed to make measurements of mRNA induction, a form of inducible reporter, as detected with fluorescence intensity signals by Reverse transcription polymerase chain reaction (RT-PCR) and Capillary electrophoresis technology.Data from the assay component ATG_M_19_CIS was analyzed into 1 assay endpoint. This assay endpoint, ATG_M_19_CIS, was analyzed with bidirectional fitting relative to DMSO as the negative control and baseline of activity. Using a type of inducible reporter, measures of mRNA for gain or loss-of-signal activity can be used to understand the background control at the transcription factor-level as they relate to the gene . Furthermore, this assay endpoint can be referred to as a secondary readout, because this assay has produced multiple assay endpoints where this one serves a background control function. To generalize the intended target to other relatable targets, this assay endpoint is annotated to the background measurement intended target family, where the subfamily is internal marker.
Human liver HepG2 cells are transiently transfected with multiple reporter transcription units (MRTUs) in 6-well plates using FuGene 6 reagent (Roche; 3 ml FuGene/1 mg DNA). The MRTU constructs are regulated by a cis-regulating element (promoter). […] A major difference between the CIS and TRANS system is that in CIS activities of endogenous TFs are measured, whereas the TRANS assay evaluates changes in activities of exogenous, chimeric NR-Gal4 proteins. […] At the end of 24 hour incubation, total RNA was isolated using TriZol reagent (Invitrogen). The isolated RNA is then reverse-transcribed using oligo(dT) primer and Mo-MLV reverse transcriptase (Invitrogen) with DNAse I (Ambion) treatment for 30 min. The one-tenth of the produced cDNA was amplified by PCR using Taq DNA polymerase (Invitrogen) and two reporter sequence-specific primers. The PCR products were fluorescently labeled by primer extension with 6-arboxyfluorescein (6-FAM) 5'-labeled reporter sequence-specific primer (2 min at 95 C, 20 s at 68 C and 10 min at 72 C) and these products were digested with 5U of HpaI (New England Biolabs) for 2h at 37 C. The fragments were purified using Qiaquick PCR columns (Qiagen), analyzed on an ABI 3130xL genetic analyzer (Applied Biosystems) with peak positions identified by using a set of X-rhodamine (ROX)-labeled MapMarker1000 molecular weight standards (BioVentures). The raw capillary electrophoresis data was processed using Attagraph software (Attagene).

| SMILES | outcome | AC50 |
| --- | --- | --- |
| CC(C)(c1ccccc1)c1ccc(O)c(C(C)(C)c2ccccc2)c1 | inactive |  |
| ClC1(Cl)C2(Cl)C3(Cl)C4(Cl)C(Cl)(Cl)C5(Cl)C3(Cl)C1(Cl)C5(Cl)C24Cl (stereo not given) | inactive |  |
| Cl/C=C/Cl | inactive |  |
| CCc1ccccc1C | inactive |  |
| CCCCC(CC)CO[N+](=O)[O-] (stereo not given) | inactive |  |
| O=C(CCl)CCl | inactive |  |
| Cc1ccccc1N | inactive |  |
| ClC(Cl)=C(Cl)C(Cl)=C(Cl)Cl | inactive |  |
| Nc1cccc2ccccc12 | inactive |  |
| Cn1sc(Cl)cc1=O | inactive |  |
| CC(C#N)CCC#N (stereo not given) | inactive |  |
| CCCCOCCOC(C)=O | inactive |  |
| O=Cc1cccc(Oc2ccccc2)c1 | inactive |  |
| CCCCCCCCCl | inactive |  |
| O=C(OC1CCCCC1)c1ccccc1C(=O)OC1CCCCC1 | inactive |  |
| O=C1CCCN1 | inactive |  |
| CCN1CCC2(CC1)COc1cc3c(cc12)N(C(=O)c1ccc(-c2ccc(-c4nnc(C)o4)cc2C)cc1)CC3 | inactive |  |
| C=C(C)C#N | inactive |  |
| O=C(O)C(Cl)(Cl)Cl | inactive |  |
| CN(CCCC(=O)c1cccnc1)N=O | inactive |  |

| SMILES | outcome | AC50 |
| --- | --- | --- |
| COP(=O)(OC)O/C(=C\Cl)c1cc(Cl)c(Cl)cc1Cl | inactive |  |
| N#CCCO | inactive |  |
| COP(=S)(OC)Oc1cc(Cl)c(Cl)cc1Cl | inactive |  |
| Cc1cc(Cl)ccc1O[C@H](C)C(=O)O | inactive |  |
| O=C(Nc1ccc2[nH]ccc2c1)c1cc2cc(F)ccc2n1Cc1cccc(F)c1 |  | 13.7 µM (active) |
| O=C(O)C(F)(F)C(F)(F)C(F)(F)C(F)(F)C(F)(F)C(F)(F)C(F)(F)C(F)(F)C(F)(F)C(F)(F)F | inactive | 138 µM (active) |
| CCOP(=S)(OCC)SCCS(=O)(=O)CC | inactive |  |
| COC(=O)Cc1ccccc1 | inactive |  |
| CCc1ccccc1N | inactive |  |
| C[C@]12CC[C@H](O)CC1=CC[C@@H]1[C@@H]2CC[C@]2(C)C(=O)CC[C@@H]12 | inactive |  |
| CC(C)(C)CC(C)(C)c1ccc(O)cc1 | inactive |  |
| CCCCCCCCSC(=O)Oc1cc(Cl)nnc1-c1ccccc1 | inactive |  |
| CCC(=O)c1ccccc1 | inactive |  |
| O=C(O)C(F)(F)C(F)(F)C(F)(F)C(F)(F)C(F)(F)C(F)(F)F | inactive |  |
| CC(C)CCCCCCOC(=O)c1ccccc1C(=O)OCCCCCCC(C)C | inactive |  |
| O=C(Cl)c1ccc(Cl)cc1 | inactive |  |
| CC(=O)C(Cl)C(=O)N(C)C (stereo not given) | inactive |  |
| CCC1(c2ccc(N)cc2)CCC(=O)NC1=O (stereo not given) | inactive |  |
| Oc1ccc(-c2ccccc2)cc1 | inactive |  |
